This excerpt belongs to a sample that is enriched for hits.
TDP-43 tox inh = rescues yeast from TDP-43 toxicity; yeast TDP-43 toxicity rescue, BacTiter-Glo growth, 24 h; Potency, µM (series often up to 46.1 µM), hits mostly activators; 45,000 compounds, 0.45% hits; active = well fitted activation curve with a large enough effect; also: 0% is about no effect; nearly all actives have a fitted effect of over 55% in size
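TDP-43-expressing yeast, pregrown in raffinose, seeded at OD600 0.02 in galactose medium with compound for 24 hr at 30 deg C. Growth read by BacTiter-Glo luminescence, so rescue of toxicity appears as activation.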
An asterisk follows results filed as active; i = inactive. Potency is read from the fitted curve at half-maximal effect.

SMILES | TDP-43 tox inh
Clc1cccc(COn2c(-c3ccc(Cl)cc3Cl)nc3ncccc32)c1 | 25.1µM*
O=C(NC(=S)Nc1cccc2cnccc12)c1ccccc1 | i
O=C(Cc1ccccc1)Nc1ccc(F)cc1 | i
COc1ccc(N2CCC(CNC(=S)Nc3cccc(C)c3)C2)cc1 (stereo unspecified) | 14.1µM*
COc1ccc(-c2nc(CNS(=O)(=O)c3cccc(F)c3)cs2)cc1 | 15.8µM*
CC(=O)NC(C)(c1ccccc1)c1nc(-c2cccc(F)c2)cs1 (stereo unspecified) | i
NC(=S)N/N=C/c1ccc(-c2ccc(Cl)c(Cl)c2)o1 | 11.2µM*
O=C(NC1CCCCCC1)C(Cc1ccccc1)n1cccc1 (stereo unspecified) | i
Clc1c(-c2ccccc2)nc2ccccn12 | i
COc1ccc(S(=O)(=O)N2CCN(Cc3ccc4c(c3)OCO4)CC2)cc1F | i
CN(Cc1ccccc1)c1ccc(C(=O)O)cc1[N+](=O)[O-] | 15.8µM*
CC(=O)NC(C(=O)OCC(=O)N(c1ccccc1)c1ccccc1)C(C)C (stereo unspecified) | i
COc1ccccc1Oc1ccnc2cc(Cl)ccc12 | i
COc1cccc(COC(=O)Nc2ccccc2F)c1 | i
O=C(CSc1nc2cc(Cl)ccc2s1)NCc1ccc2c(c1)OCO2 | i
CCC(OC(=O)CN1C(=O)C(=O)c2ccccc21)C(=O)Nc1ccc(S(N)(=O)=O)cc1 (stereo unspecified) | i
CC(=O)Nc1ccc(NC(=O)COC(=O)Cc2c[nH]c3ccccc23)cc1 | i
COCC(=O)NNS(=O)(=O)c1ccccc1[N+](=O)[O-] | i
O=C(O)c1ccc(-n2nnnc2SCc2cccc(Br)c2)cc1 | i
O=C(CN1C(=O)CSc2ccc(S(=O)(=O)N3CCCCCC3)cc21)NCCc1ccccc1 | i
COc1ccc(C(=O)N(C)Cc2ccc(C)o2)cc1OC1CCN(C(C)C)CC1 | i
COc1ccc(CNc2ncnc3c2[nH]c2cc(OC)c(OC)cc23)cc1 | i
Cc1ccc2c(c1)/C(=C/c1ccccc1)C(=O)N2 | 22.4µM*
COc1cc(-c2cc3nc(NCc4cccc(Cl)c4)ccn3n2)cc(OC)c1OC | 14.1µM*
Cc1cc(/C=N/NC(N)=S)c(O)c(/C=N/NC(N)=S)c1 | i
SMILES | TDP-43 tox inh
CC1CN(S(=O)(=O)c2cccc(C(=O)Nc3ccccc3N3CCOCC3)c2)CC(C)O1 (stereo unspecified) | i
NC(=O)NC(=O)CSc1nc2sc(-c3ccccc3)cc2c(=O)n1-c1ccccc1 | i
CC1=C(C(=O)N2CCN(c3cccc(C)c3C)CC2)C2(CCCCC2)OC1=O | i
O=C(Nc1ccccc1Cl)C1C2CCCCC21 (stereo unspecified) | i
Cc1ccc(-c2noc(CN(C)C(=O)c3ccoc3C)n2)cc1 | i
COc1cccc(C(O)c2nc(-c3ccccc3C)cs2)c1 (stereo unspecified) | 11.2µM*
Cc1ccc(SCCC(=O)N/N=C/c2ccccc2O)cc1 | i
Cc1c(OCC(N)=O)ccc2c(-c3ccccc3)cc(=O)oc12 | i
CCC1(c2ccccc2)NC(=O)N(CC(=O)NCc2ccncc2)C1=O (stereo unspecified) | i
CCCc1nnc2c(N(C)S(=O)(=O)c3ccc(C)cc3)nc3ccccc3n12 | i
CC(=O)CSc1ncnc2scc(-c3ccc(F)cc3)c12 | i
CN(C)S(=O)(=O)Nc1cccc(NC(=O)CC23CC4CC(CC(C4)C2)C3)c1 | i
Cc1cc(C)c(NC(=S)NC(=O)c2ccc(-c3ccccc3)cc2)c(C)c1 | i
COc1ccccc1Nc1ccc(C(=O)O)cc1[N+](=O)[O-] | i
Cc1ccc(/C=N/Nc2ccc(F)cc2)s1 | i
O=C(NC(=S)Nc1ccc(-c2ccc(CO)o2)cc1)c1cccs1 | i
COC(=O)c1ccc(NC(=O)Cn2cnc3c2c(=O)n(C)c(=O)n3C)cc1 | i
CC(Sc1nnc(COc2ccc(Cl)cc2)n1-c1ccccc1)C(=O)O (stereo unspecified) | i
O=C(NCc1ccccn1)C1CC(c2ccccc2Cl)=NO1 (stereo unspecified) | i
Cc1ccc(CC2(C)C(=O)Nc3c(Cl)cccc32)cc1 (stereo unspecified) | 8.91µM*
CC1Cc2ccccc2N1C(=O)COC(=O)Cn1nnc(-c2ccccc2)n1 (stereo unspecified) | i
COc1ccccc1-c1cn(C(C)(C)C)nc1C | 11.2µM*
COCCNC(=O)C1CCCN(C(=O)C2(c3ccc(Cl)cc3)CCCC2)CC1 (stereo unspecified) | i
CC1CCN(C2CC(=O)N(c3ccccc3)C2=O)CC1 (stereo unspecified) | i
CCOc1ccc(CNC(=O)c2cc3oc4ccccc4c3n2C)cc1 | i
